# Reference: PubChem BioAssay AID1159580 (chemical genetic matrix, 2015)
# The whole screen tested about 5,500 compounds, of which about 2,000 (36%) were called active. Not shown: some 18% with an inconclusive outcome. The list shows a part of the results. Unmarked numbers belong to inactive results. No stated cut-off is given here; in the data, active means normalized growth mostly below about 0.91 (no sharp cut-off); inconclusive means no clear call, values can overlap the other calls; inactive means mostly above about 0.92.
# Assay: chemical genetic growth profiling, strain panel (AID 1159580);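 further: tested at 20 µM; growth read once vehicle control cultures reached saturation at 30 °C; 1 = growth at the plate median or of vehicle wells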
# Settings: growth OD
# [1] = S. cerevisiae deletion strains, locus YDR150W, strain NUM1, stronger effect = lower value
# [2] = S. cerevisiae deletion strains, locus YJR075W, strain HOC1, stronger effect = lower value
# [3] = S. cerevisiae deletion strains, locus YMR263W, strain SAP30, stronger effect = lower value
# [4] = S. cerevisiae deletion strains, locus YMR307W, strain GAS1, stronger effect = lower value
# [5] = S. cerevisiae deletion strains, locus YNL128W, strain TEP1, stronger effect = lower value
# [6] = S. cerevisiae deletion strains, locus YNL322C, strain KRE1, stronger effect = lower value
# [7] = S. cerevisiae deletion strains, locus YPL055C, strain LGE1, stronger effect = lower value
smiles,measurement,setting,value
CC(=O)OC1CN2CCC1CC2 (stereo not given),normalized growth,"S. cerevisiae deletion strains, locus YAL013W, strain DEP1, stronger effect = lower value",0.997
same,normalized growth,"S. cerevisiae deletion strains, locus YBR021W, strain FUR4, stronger effect = lower value",1.01
same,normalized growth,"S. cerevisiae deletion strains, locus YBR229C, strain ROT2, stronger effect = lower value",0.973
same,normalized growth,"S. cerevisiae deletion strains, locus YCL029C, strain bik1, stronger effect = lower value",0.983
same,normalized growth,"S. cerevisiae deletion strains, locus YDL035C, strain GPR1, stronger effect = lower value",1.02
same,normalized growth,"S. cerevisiae deletion strains, locus YDL074C, strain BRE1, stronger effect = lower value",1.03
same,normalized growth,"S. cerevisiae deletion strains, locus YDL101C, strain DUN1, stronger effect = lower value",0.989
same,normalized growth,"S. cerevisiae deletion strains, locus YDL134C, strain PPH21, stronger effect = lower value",0.988
same,normalized growth,"S. cerevisiae deletion strains, locus YDL185W, strain tfp1, stronger effect = lower value",0.965
same,normalized growth,"S. cerevisiae deletion strains, locus YDL192W, strain arf1, stronger effect = lower value",0.985
same,normalized growth,"S. cerevisiae deletion strains, locus YDR101C, strain arx1, stronger effect = lower value",0.987
same,normalized growth,[1],0.982
same,normalized growth,"S. cerevisiae deletion strains, locus YDR162C, strain NBP2, stronger effect = lower value",0.991
same,normalized growth,"S. cerevisiae deletion strains, locus YDR318W, strain mcm21, stronger effect = lower value",1
same,normalized growth,"S. cerevisiae deletion strains, locus YDR388W, stronger effect = lower value",0.991
same,normalized growth,"S. cerevisiae deletion strains, locus YDR502C, strain sam2, stronger effect = lower value",0.993
same,normalized growth,"S. cerevisiae deletion strains, locus YEL061C, strain CIN8, stronger effect = lower value",0.995
same,normalized growth,"S. cerevisiae deletion strains, locus YER110C, stronger effect = lower value",0.959
same,normalized growth,"S. cerevisiae deletion strains, locus YER155C, strain BEM2, stronger effect = lower value",1
same,normalized growth,"S. cerevisiae deletion strains, locus YER167W, strain BCK2, stronger effect = lower value",1
same,normalized growth,"S. cerevisiae deletion strains, locus YGL078C, strain dbp3, stronger effect = lower value",0.993
same,normalized growth,"S. cerevisiae deletion strains, locus YGL086W, strain mad1, stronger effect = lower value",0.994
same,normalized growth,"S. cerevisiae deletion strains, locus YGL248W, strain PDE1, stronger effect = lower value",1.01
same,normalized growth,"S. cerevisiae deletion strains, locus YGR078C, strain PAC10, stronger effect = lower value",1.01
same,normalized growth,"S. cerevisiae deletion strains, locus YGR135W, strain pre9, stronger effect = lower value",0.995
same,normalized growth,"S. cerevisiae deletion strains, locus YGR229C, strain SMI1, stronger effect = lower value",1.01
same,normalized growth,"S. cerevisiae deletion strains, locus YGR252W, strain gcn5, stronger effect = lower value",1.07
same,normalized growth,"S. cerevisiae deletion strains, locus YHR030C, strain SLT2, stronger effect = lower value",1
same,normalized growth,"S. cerevisiae deletion strains, locus YHR079C, strain IRE1 (second series), stronger effect = lower value",0.982
same,normalized growth,"S. cerevisiae deletion strains, locus YHR094C, strain hxt1, stronger effect = lower value",0.985
same,normalized growth,"S. cerevisiae deletion strains, locus YHR129C, strain ARP1, stronger effect = lower value",1
same,normalized growth,"S. cerevisiae deletion strains, locus YHR200W, strain rpn10, stronger effect = lower value",0.985
same,normalized growth,"S. cerevisiae deletion strains, locus YIL066C, strain RNR3, stronger effect = lower value",0.993
same,normalized growth,"S. cerevisiae deletion strains, locus YIL073C, strain SPO22, stronger effect = lower value",0.97
same,normalized growth,"S. cerevisiae deletion strains, locus YIL125W, strain kgd1, stronger effect = lower value",0.982
same,normalized growth,"S. cerevisiae deletion strains, locus YIR030C, strain dcg1, stronger effect = lower value",0.971
same,normalized growth,"S. cerevisiae deletion strains, locus YJL095W, strain BCK1, stronger effect = lower value",1.04
same,normalized growth,"S. cerevisiae deletion strains, locus YJL134W, strain LCB3, stronger effect = lower value",0.987
same,normalized growth,"S. cerevisiae deletion strains, locus YJL168C, strain set2, stronger effect = lower value",0.994
same,normalized growth,"S. cerevisiae deletion strains, locus YJL187C, strain SWE1 (second series), stronger effect = lower value",1.01
same,normalized growth,"S. cerevisiae deletion strains, locus YJR043C, strain POL32, stronger effect = lower value",1.01
same,normalized growth,[2],1.02
same,normalized growth,"S. cerevisiae deletion strains, locus YKL009W, strain mrt4, stronger effect = lower value",0.963
same,normalized growth,"S. cerevisiae deletion strains, locus YKL068W, stronger effect = lower value",0.982
same,normalized growth,"S. cerevisiae deletion strains, locus YKL085W, strain MDH1 (second series), stronger effect = lower value",0.992
same,normalized growth,"S. cerevisiae deletion strains, locus YKL085W, strain MDH1, stronger effect = lower value",0.992
same,normalized growth,"S. cerevisiae deletion strains, locus YKL190W, strain CNB1, stronger effect = lower value",0.997
same,normalized growth,"S. cerevisiae deletion strains, locus YKR001C, strain vps1, stronger effect = lower value",0.981
same,normalized growth,"S. cerevisiae deletion strains, locus YLR039C, strain RIC1, stronger effect = lower value",1
same,normalized growth,"S. cerevisiae deletion strains, locus YLR058C, strain SHM2, stronger effect = lower value",0.986
same,normalized growth,"S. cerevisiae deletion strains, locus YLR102C, strain apc9, stronger effect = lower value",0.982
same,normalized growth,"S. cerevisiae deletion strains, locus YLR262C, strain YPT6, stronger effect = lower value",0.997
same,normalized growth,"S. cerevisiae deletion strains, locus YLR268W, strain sec22, stronger effect = lower value",1.09
same,normalized growth,"S. cerevisiae deletion strains, locus YLR330W, strain CHS5, stronger effect = lower value",0.991
same,normalized growth,"S. cerevisiae deletion strains, locus YLR342W, strain FKS1 (second series), stronger effect = lower value",1.02
same,normalized growth,"S. cerevisiae deletion strains, locus YLR371W, strain rom2, stronger effect = lower value",0.929
same,normalized growth,"S. cerevisiae deletion strains, locus YLR418C, strain cdc73, stronger effect = lower value",1.05
same,normalized growth,"S. cerevisiae deletion strains, locus YML016C, strain PPZ1, stronger effect = lower value",0.981
same,normalized growth,"S. cerevisiae deletion strains, locus YML032C, strain rad52, stronger effect = lower value",1.01
same,normalized growth,"S. cerevisiae deletion strains, locus YML124C, strain tub3, stronger effect = lower value",0.976
same,normalized growth,"S. cerevisiae deletion strains, locus YMR078C, strain ctf18, stronger effect = lower value",0.972
same,normalized growth,"S. cerevisiae deletion strains, locus YMR223W, strain ubp8, stronger effect = lower value",0.995
same,normalized growth,[3],1.01
same,normalized growth,[4],1.1
same,normalized growth,"S. cerevisiae deletion strains, locus YNL067W, strain RPL9B, stronger effect = lower value",1.04
same,normalized growth,[5],0.997
same,normalized growth,"S. cerevisiae deletion strains, locus YNL153C, strain GIM3, stronger effect = lower value",1.01
same,normalized growth,"S. cerevisiae deletion strains, locus YNL233W, strain BNI4, stronger effect = lower value",1.04
same,normalized growth,"S. cerevisiae deletion strains, locus YNL250W, strain rad50, stronger effect = lower value",0.98
same,normalized growth,"S. cerevisiae deletion strains, locus YNL271C, strain bni1, stronger effect = lower value",0.987
same,normalized growth,"S. cerevisiae deletion strains, locus YNL298W, strain CLA4, stronger effect = lower value",0.962
same,normalized growth,"S. cerevisiae deletion strains, locus YNL307C, strain MCK1, stronger effect = lower value",0.988
same,normalized growth,[6],0.995
same,normalized growth,"S. cerevisiae deletion strains, locus YNR052C, strain pop2, stronger effect = lower value",0.989
same,normalized growth,"S. cerevisiae deletion strains, locus YOL006C, strain TOP1, stronger effect = lower value",1.04
same,normalized growth,"S. cerevisiae deletion strains, locus YOL012C, strain htz1",1.28
same,normalized growth,"S. cerevisiae deletion strains, locus YOL147C, strain pex11, stronger effect = lower value",0.989
same,normalized growth,"S. cerevisiae deletion strains, locus YOR061W, strain CKA2, stronger effect = lower value",0.975
same,normalized growth,"S. cerevisiae deletion strains, locus YOR136W, strain idh2, stronger effect = lower value",0.988
same,normalized growth,"S. cerevisiae deletion strains, locus YOR144C, strain elg1, stronger effect = lower value",0.968
same,normalized growth,"S. cerevisiae deletion strains, locus YOR184W, strain ser1, stronger effect = lower value",0.98
same,normalized growth,"S. cerevisiae deletion strains, locus YOR316C, strain cot1, stronger effect = lower value",0.978
same,normalized growth,[7],1.02
same,normalized growth,"S. cerevisiae deletion strains, locus YPL241C, strain CIN2, stronger effect = lower value",0.999
same,normalized growth,"S. cerevisiae deletion strains, locus YPR119W, strain clb2, stronger effect = lower value",0.987
same,normalized growth,"S. cerevisiae deletion strains, locus YPR141C, strain kar3, stronger effect = lower value",0.963
same,normalized growth,"S. cerevisiae deletion strains, locus YPR163C, strain tif3, stronger effect = lower value",0.986
same,normalized growth,"S. cerevisiae deletion strains, locus YPR167C, strain met16, stronger effect = lower value",0.984
same,normalized growth,"S. cerevisiae deletion strains, strain wtn01, stronger effect = lower value",1.01
same,normalized growth,"S. cerevisiae strains, strain wild type, stronger effect = lower value",1.01
Cc1ccc(S(=O)(=O)N[C@@H](Cc2ccccc2)C(=O)CCl)cc1,normalized growth,"S. cerevisiae deletion strains, locus YAL040C, strain CLN3, stronger effect = lower value",0.932
same,normalized growth,"S. cerevisiae deletion strains, locus YCL061C, strain MRC1 (second series), stronger effect = lower value",0.987
same,normalized growth,[1],0.998
same,normalized growth,"S. cerevisiae deletion strains, locus YDR363W, strain ESC2, stronger effect = lower value",1
same,normalized growth,"S. cerevisiae deletion strains, locus YER002W, strain NOP16, stronger effect = lower value",0.904 (active)
same,normalized growth,[2],0.959
same,normalized growth,[3],0.993
same,normalized growth,[4],0.896 (active)
same,normalized growth,[5],0.955
same,normalized growth,"S. cerevisiae deletion strains, locus YNL175C, strain NOP13, stronger effect = lower value",0.902 (active)
same,normalized growth,"S. cerevisiae deletion strains, locus YNL197C, strain WHI3, stronger effect = lower value",0.892 (active)
same,normalized growth,"S. cerevisiae deletion strains, locus YNL224C, strain SQS1, stronger effect = lower value",0.954
same,normalized growth,[6],1.01
same,normalized growth,"S. cerevisiae deletion strains, locus YOR083W, strain WHI5 (second series), stronger effect = lower value",0.957
same,normalized growth,[7],0.983
